Values without a mark were called inactive.
Experiment: changes in parasitized red cell lysis, either direction – P. falciparum Indochina, OD700, 3 h, PSAC antagonist project, primary screen (AID 1156)
Conditions: P. falciparum-infected erythrocytes, osmotic lysis, higher = more signal, called active from +8 up or from −8 down

SMILES	z-score
COC(=O)C=C(CC(O)c1cccc(Cl)c1)OC (stereo not drawn)	-0.188
COC(=O)[C@@]1(Cc2ccccc2)[C@H]2c3cc(C(=O)N4CCCC4)n(CC4CC4)c3C[C@H]2CN1C(=O)c1ccccc1	1.68
COCCOC(=O)N1C(=O)[C@@]2(c3cc(C#CCCO)ccc31)[C@H](c1ccc(OCCO)cc1)N1[C@H](c3ccccc3)[C@H](c3ccccc3)OC(=O)[C@H]1[C@@H]2C(=O)N1CCN(c2ncccn2)CC1	-0.325
COC(=O)[C@@]1(Cc2ccc(F)cc2)[C@H]2c3cc(C(=O)N(C)C)n(Cc4ccc(S(C)(=O)=O)cc4)c3C[C@H]2CN1C(=O)c1ccccc1	1.01
CCC(CC)C(O)C1C=CC2C(=O)N(C)C(=O)C2N1Nc1ccccc1 (stereo not drawn)	0.0973
C=CCNC(=O)[C@@H]1[C@H]2C(=O)O[C@H](c3ccccc3)[C@H](c3ccccc3)N2[C@H](c2ccc(OCCO)cc2)[C@@]12C(=O)Nc1ccc(C#CCCO)cc12	1.14
O=C(NCc1ccc(F)cc1)[C@H]1C[C@H]2C(=O)N[C@@H](Cc3ccccc3)C(=O)N2[C@H]1c1ccc(O)cc1	-1.55
COC(=O)[C@@]1(Cc2ccc(F)cc2)[C@H]2c3cc(C(=O)N4CCCC4)n(Cc4cc(C)n(C)n4)c3C[C@H]2CN1C(=O)c1ccccc1	0.424
C=CC[C@]1(C(=O)N2CCCCC2)N=C(c2ccc(OCCCO)cc2)O[C@H]1c1ccccc1	1.61
CN1C(=O)C2C=CC(C(O)C3CCCCC3)N(Nc3ccc([N+](=O)[O-])cc3[N+](=O)[O-])C2C1=O (stereo not drawn)	-0.226
C=C(C)C1C(=C)CN([C@H](CO)c2ccccc2)C1=O (stereo partly drawn)	0.711
N#Cc1ccc(NN2C(C(O)c3c(F)cccc3Cl)C=CC3C(=O)N(c4ccccc4)C(=O)C32)cc1 (stereo not drawn)	1.21
[N-]=[N+]=Nc1ccccc1[C@H]1OC(c2ccc(OCCCO)cc2)=N[C@@]1(Cc1ccccc1)C(=O)O	1.65
O=C1NCC(=O)N2[C@@H]1C[C@@H](C(=O)O)[C@H]2c1cccc(OCCO)c1	-1.22
COc1ccc(CCN2C(=O)[C@@]3(Cc4ccccc42)c2ccccc2C(=O)N(Cc2ccccc2C(F)(F)F)[C@H]3c2ccc(CO)cc2)cc1	-1.87
CN(C)C(=O)[C@]1(Cc2ccccc2CN=[N+]=[N-])N=C(c2ccc(OCCCO)cc2)O[C@@H]1c1ccccc1CN=[N+]=[N-]	2.66
CC(C)C[C@@H]1NC(=O)[C@H]2C[C@@H](C(=O)NCCCCCCN)[C@@H](c3ccc(O)cc3)N2C1=O	-0.265
C=C(CCCC)/C(=C/C[C@@H](OC(C)=O)c1ccccc1OCCO)c1cnc2ccccc2c1	1.96
COC(=O)[C@@]1(Cc2ccccc2)[C@H]2c3cc(C(=O)N4CCCC4)n(Cc4cccc5ccccc45)c3C[C@H]2CN1C(=O)c1ccccc1	1.27
[N-]=[N+]=NCc1ccccc1[C@@H]1OC(c2ccc(OCCCO)cc2)=N[C@]1(CCS(=O)(=O)c1ccccc1)C(=O)NCc1ccccc1	1.75
O=C1C[C@]2(c3ccc([N+](=O)[O-])cc3)C(=O)N(CCN3CCOCC3)c3cc(CO)ccc3[C@H]2N1C1CCCCC1	-0.584
O=C1O[C@@H](c2ccccc2)[C@@H](c2ccccc2)N2[C@@H](c3ccc(OCCO)cc3)[C@]3(C(=O)Nc4ccccc43)[C@@H](C(=O)NC[C@H](O)c3ccccc3)[C@H]12	0.539
Cc1ccc(C(C)CC(O)C2C=CC3C(=O)N(c4ccccc4)C(=O)C3N2Nc2ccc([N+](=O)[O-])cc2)o1 (stereo not drawn)	0.0777
CC(C)C[C@@H]1NC(=O)[C@@H]2C[C@H](C(=O)NCCCCCN)[C@H](c3cccc(OCCO)c3)N2C1=O	1.1
C=C(CCCC)C(=O)CC[C@@H](OC(=O)c1cccnc1)c1ccc(CO)o1	0.873
COc1ccc(C(O)C2C=CC3C(=O)N(c4ccccc4)C(=O)C3N2Nc2ccc(C(C)C)cc2)cc1OCc1ccccc1 (stereo not drawn)	-0.167
CC(C)[C@@H](CO)NC(=O)[C@H]1[C@@H](c2ccccc2)N(c2ccccc2)O[C@@H]1C	-0.466
O=C1c2ccccc2[C@](Cc2ccccc2I)(C(=O)NC2CC2)[C@H](c2ccc(CO)cc2)N1C1CCCCC1	3.82

— PubChem BioAssay
